Common to all, as to assay: DAPPL (digital affinity profiling via proximity ligation, sequencing); 10 mM Tris-HCl pH 7.5, 50 mM NaCl, 1 mM DTT, 4% glycerol, room temperature, 30 min; GST-TFs on glutathione beads, 16-mer random dsDNA library, 0.1% formaldehyde crosslink after washing; high values mean tight binding
What all share (conditions): protein: recombinant; tags: N-terminal GST; dsDNA, one strand shown

One assay addresses T1, ELK1 (Homo sapiens, UniProt P19419 1-428).
T1 sequence: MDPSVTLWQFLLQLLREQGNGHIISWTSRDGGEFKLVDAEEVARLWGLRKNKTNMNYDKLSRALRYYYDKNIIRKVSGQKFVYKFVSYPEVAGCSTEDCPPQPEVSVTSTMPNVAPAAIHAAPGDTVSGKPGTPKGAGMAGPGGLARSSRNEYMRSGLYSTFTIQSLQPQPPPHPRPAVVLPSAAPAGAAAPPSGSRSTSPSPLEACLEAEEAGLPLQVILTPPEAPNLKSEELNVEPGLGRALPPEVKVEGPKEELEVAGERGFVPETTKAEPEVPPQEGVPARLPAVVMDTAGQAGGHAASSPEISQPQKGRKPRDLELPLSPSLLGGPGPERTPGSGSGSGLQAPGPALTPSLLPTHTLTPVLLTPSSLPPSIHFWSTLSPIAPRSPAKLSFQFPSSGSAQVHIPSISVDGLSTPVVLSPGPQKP
A digest of the protocol:
(§1)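 GST fusions of human transcription factors were expressed in yeast and captured with glutathione beads. Once given DNA barcodes and pooled alongside a tag-only sample, they were incubated for 30 min at room temperature with 200 nmole of a random double-stranded 16-mer DNA library in Tris/NaCl/DTT/glycerol buffer, then washed, crosslinked (0.1% formaldehyde), proximity-ligated, PCR-amplified and sequenced on an Illumina NextSeq500. The binding signal of each hexamer is its read frequency for a factor divided by its frequency for the tag-only sample.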

The target in the next assay is T2, GABPA (Homo sapiens, UniProt Q06546 1-454).
T2 sequence: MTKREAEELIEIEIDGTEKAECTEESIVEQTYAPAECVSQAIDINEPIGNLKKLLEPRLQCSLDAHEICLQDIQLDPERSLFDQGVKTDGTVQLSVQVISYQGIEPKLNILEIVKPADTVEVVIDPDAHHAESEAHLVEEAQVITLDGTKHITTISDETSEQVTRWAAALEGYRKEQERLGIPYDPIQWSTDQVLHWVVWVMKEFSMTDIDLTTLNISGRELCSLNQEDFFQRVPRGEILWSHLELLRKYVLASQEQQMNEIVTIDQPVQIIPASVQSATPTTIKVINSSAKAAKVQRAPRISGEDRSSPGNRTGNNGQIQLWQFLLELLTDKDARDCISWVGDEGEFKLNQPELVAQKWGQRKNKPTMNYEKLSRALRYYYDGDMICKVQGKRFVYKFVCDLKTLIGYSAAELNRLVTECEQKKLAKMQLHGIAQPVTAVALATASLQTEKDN
A digest of the protocol:
as §1

In the next assay the target is T3, ERG (Homo sapiens, UniProt P11308 1-479).
T3 sequence: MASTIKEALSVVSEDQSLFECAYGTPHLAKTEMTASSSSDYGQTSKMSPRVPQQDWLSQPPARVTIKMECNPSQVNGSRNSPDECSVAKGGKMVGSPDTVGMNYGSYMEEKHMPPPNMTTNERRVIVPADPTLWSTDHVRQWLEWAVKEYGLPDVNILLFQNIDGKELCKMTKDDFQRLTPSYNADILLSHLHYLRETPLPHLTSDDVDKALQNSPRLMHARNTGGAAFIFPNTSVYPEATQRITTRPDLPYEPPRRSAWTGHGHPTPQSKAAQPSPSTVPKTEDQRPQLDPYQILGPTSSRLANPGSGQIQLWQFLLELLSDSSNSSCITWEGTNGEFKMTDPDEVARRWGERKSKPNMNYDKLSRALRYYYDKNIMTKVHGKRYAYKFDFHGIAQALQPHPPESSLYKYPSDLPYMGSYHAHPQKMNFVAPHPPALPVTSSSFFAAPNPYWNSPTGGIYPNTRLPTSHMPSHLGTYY
Put shortly: as §1

A further assay deals with ELF1 (Homo sapiens, UniProt P32519 1-619). Put shortly:
as §1

A further assay has as its target T4, EHF (Homo sapiens, UniProt Q9NZC4 1-300).
T4 sequence: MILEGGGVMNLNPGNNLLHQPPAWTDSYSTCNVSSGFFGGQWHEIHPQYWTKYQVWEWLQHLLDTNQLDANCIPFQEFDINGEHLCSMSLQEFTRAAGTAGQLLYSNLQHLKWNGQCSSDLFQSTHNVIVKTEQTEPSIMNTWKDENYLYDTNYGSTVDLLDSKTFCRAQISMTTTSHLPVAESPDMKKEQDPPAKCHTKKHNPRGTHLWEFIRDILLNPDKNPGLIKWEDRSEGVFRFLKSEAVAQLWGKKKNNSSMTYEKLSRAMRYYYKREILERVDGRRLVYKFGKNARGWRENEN
Put shortly: as §1

A further assay addresses SPIB (Homo sapiens, UniProt Q01892 1-262). A digest of the protocol:
as §1

The next assay addresses T5, FEV (Homo sapiens, UniProt Q99581 1-238).
T5 sequence: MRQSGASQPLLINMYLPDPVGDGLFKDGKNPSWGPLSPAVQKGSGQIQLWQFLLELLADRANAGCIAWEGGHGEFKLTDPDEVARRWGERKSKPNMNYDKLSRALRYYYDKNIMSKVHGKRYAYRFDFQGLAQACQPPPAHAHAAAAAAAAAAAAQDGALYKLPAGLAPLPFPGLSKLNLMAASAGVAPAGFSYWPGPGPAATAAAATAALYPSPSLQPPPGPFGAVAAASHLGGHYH
Put shortly: as §1

A further assay deals with ETV5 (Homo sapiens, UniProt P41161 1-510). A digest of the protocol: as §1
Chain of ETV5 (P41161 whole entry): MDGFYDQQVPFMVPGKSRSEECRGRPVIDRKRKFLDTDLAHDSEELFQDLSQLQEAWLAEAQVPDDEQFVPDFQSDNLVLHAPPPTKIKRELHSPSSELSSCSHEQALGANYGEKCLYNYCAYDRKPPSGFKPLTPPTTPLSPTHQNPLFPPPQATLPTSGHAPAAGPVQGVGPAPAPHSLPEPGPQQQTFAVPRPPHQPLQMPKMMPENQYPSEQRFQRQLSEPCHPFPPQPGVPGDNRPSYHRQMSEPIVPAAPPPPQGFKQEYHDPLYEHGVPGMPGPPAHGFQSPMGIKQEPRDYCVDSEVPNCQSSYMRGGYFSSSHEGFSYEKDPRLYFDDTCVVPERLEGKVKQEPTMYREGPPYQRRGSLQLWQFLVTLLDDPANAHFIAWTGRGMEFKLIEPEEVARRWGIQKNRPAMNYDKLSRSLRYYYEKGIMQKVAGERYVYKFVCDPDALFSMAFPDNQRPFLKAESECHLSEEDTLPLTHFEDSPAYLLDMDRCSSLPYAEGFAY
Another assay addresses ELF4 (Homo sapiens, UniProt Q99607 1-663). Put shortly:
as §1

In the next assay the target is T6, ELK4 (Homo sapiens, UniProt P28324-2 1-405).
T6 sequence: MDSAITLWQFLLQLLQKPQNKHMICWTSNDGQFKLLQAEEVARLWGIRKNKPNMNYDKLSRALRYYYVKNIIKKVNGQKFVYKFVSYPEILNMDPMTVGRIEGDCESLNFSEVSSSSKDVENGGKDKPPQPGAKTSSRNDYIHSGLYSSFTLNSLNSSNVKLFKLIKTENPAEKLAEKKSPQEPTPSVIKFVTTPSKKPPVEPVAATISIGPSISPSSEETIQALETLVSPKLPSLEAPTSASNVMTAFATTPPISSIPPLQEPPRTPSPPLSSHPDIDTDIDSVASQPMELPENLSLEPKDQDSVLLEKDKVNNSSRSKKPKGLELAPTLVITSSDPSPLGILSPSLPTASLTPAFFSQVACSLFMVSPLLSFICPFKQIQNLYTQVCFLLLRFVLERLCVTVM
Put shortly:
as §1

The target of the next assay is T7, ETV2 (Homo sapiens, UniProt O00321 1-342).
T7 sequence: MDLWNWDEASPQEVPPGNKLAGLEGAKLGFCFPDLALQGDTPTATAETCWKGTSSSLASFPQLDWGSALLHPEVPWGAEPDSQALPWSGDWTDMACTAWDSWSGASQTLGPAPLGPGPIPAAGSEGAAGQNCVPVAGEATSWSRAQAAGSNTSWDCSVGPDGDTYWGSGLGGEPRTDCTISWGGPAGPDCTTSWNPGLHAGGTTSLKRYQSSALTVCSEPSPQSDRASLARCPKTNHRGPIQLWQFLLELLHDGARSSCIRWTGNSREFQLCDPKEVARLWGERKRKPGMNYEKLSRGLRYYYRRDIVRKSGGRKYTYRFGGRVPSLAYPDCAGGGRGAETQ
Put shortly:
as §1

The next assay addresses T8, ELF3 (Homo sapiens, UniProt P78545 1-371).
T8 sequence: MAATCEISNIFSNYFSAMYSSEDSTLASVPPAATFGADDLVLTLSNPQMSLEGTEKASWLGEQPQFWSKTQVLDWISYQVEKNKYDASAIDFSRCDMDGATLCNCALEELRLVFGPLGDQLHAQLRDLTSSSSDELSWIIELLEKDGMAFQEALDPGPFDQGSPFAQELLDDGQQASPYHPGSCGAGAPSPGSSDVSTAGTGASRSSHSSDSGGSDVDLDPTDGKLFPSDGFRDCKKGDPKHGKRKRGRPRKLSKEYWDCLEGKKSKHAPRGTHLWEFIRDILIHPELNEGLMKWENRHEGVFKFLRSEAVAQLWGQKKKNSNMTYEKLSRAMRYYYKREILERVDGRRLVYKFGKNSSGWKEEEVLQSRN
Put shortly:
as §1

In the next assay the target is ETV1 (Homo sapiens, UniProt P50549 1-477). Put shortly: as §1
Chain of ETV1 (P50549 whole entry): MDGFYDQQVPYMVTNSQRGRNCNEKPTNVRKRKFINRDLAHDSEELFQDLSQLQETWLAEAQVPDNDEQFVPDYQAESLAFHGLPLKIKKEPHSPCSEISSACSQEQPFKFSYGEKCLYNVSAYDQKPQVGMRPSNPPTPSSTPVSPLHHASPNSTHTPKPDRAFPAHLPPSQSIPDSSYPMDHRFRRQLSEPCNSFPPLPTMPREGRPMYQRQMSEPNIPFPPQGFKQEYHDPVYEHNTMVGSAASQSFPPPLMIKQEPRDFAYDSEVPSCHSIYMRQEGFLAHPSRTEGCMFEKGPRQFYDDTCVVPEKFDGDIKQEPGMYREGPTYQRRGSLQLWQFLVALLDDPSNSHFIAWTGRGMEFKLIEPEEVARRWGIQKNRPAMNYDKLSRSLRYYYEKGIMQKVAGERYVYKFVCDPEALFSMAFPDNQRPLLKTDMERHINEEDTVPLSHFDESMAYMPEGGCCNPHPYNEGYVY
The target in a further assay is T9, ERF (Homo sapiens, UniProt P50548 1-548).
T9 sequence: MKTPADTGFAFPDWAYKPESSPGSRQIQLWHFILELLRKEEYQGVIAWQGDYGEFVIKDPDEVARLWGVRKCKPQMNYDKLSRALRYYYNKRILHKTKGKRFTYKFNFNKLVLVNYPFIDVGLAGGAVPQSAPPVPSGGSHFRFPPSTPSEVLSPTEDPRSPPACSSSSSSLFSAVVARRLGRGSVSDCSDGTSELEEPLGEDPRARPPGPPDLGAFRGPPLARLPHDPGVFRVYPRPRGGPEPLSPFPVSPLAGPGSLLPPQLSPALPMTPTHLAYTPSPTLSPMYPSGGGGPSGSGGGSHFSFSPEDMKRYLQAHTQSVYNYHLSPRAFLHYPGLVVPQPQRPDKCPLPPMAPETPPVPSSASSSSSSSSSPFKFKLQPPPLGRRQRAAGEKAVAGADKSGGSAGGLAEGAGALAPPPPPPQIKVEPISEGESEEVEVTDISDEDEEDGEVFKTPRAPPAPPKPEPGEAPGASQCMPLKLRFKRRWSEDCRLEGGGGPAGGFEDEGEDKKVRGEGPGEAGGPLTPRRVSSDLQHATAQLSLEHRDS
A digest of the protocol:
as §1

A further assay concerns the target T10, ETV3L (Homo sapiens, UniProt Q6ZN32 1-361).
T10 sequence: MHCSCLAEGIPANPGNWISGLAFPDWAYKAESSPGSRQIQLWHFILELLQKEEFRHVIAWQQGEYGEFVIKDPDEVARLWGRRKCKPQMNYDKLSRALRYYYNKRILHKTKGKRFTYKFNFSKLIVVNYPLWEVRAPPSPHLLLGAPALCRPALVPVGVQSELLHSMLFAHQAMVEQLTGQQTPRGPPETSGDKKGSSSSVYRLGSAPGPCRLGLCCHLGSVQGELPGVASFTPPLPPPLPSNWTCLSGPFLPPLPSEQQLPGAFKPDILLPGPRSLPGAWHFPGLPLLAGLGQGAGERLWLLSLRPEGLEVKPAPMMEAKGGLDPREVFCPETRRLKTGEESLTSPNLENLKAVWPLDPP
A digest of the protocol:
as §1

In another assay the target is T11, ETS2 (Homo sapiens, UniProt P15036 1-469).
T11 sequence: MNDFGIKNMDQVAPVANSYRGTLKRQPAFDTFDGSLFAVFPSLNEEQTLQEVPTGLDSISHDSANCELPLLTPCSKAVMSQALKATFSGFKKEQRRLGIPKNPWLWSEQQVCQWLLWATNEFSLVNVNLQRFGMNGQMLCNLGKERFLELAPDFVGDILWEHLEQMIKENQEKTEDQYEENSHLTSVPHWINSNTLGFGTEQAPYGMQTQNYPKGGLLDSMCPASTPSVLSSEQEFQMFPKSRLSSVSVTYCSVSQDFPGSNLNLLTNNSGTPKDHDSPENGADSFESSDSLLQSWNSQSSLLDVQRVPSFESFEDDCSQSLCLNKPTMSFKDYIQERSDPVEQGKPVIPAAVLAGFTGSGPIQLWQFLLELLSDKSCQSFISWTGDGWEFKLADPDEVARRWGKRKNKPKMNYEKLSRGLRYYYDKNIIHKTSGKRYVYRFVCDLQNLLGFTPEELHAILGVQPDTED
Put shortly: as §1

The next assay concerns the target T12, ETV7 (Homo sapiens, UniProt Q9Y603 1-341).
T12 sequence: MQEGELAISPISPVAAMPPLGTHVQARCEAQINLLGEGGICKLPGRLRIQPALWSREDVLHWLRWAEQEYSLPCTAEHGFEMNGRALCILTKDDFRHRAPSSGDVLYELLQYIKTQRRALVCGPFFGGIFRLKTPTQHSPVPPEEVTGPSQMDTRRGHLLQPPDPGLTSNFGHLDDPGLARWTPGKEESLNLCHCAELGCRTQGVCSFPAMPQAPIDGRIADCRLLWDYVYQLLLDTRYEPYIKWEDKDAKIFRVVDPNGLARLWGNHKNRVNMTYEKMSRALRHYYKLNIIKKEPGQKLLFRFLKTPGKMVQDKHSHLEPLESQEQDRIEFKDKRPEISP
A digest of the protocol: as §1

The target of another assay is T13, ETV3 (Homo sapiens, UniProt P41162-2 1-143).
T13 sequence: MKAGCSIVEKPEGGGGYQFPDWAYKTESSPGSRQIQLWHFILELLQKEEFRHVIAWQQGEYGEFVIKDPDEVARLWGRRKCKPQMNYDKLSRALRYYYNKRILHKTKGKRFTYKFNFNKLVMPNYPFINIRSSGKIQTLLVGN
Put shortly:
as §1

Another assay has as its target ETV6 (Homo sapiens, UniProt P41212 1-452). Put shortly: as §1

Chain of ELF4 (Q99607 whole entry): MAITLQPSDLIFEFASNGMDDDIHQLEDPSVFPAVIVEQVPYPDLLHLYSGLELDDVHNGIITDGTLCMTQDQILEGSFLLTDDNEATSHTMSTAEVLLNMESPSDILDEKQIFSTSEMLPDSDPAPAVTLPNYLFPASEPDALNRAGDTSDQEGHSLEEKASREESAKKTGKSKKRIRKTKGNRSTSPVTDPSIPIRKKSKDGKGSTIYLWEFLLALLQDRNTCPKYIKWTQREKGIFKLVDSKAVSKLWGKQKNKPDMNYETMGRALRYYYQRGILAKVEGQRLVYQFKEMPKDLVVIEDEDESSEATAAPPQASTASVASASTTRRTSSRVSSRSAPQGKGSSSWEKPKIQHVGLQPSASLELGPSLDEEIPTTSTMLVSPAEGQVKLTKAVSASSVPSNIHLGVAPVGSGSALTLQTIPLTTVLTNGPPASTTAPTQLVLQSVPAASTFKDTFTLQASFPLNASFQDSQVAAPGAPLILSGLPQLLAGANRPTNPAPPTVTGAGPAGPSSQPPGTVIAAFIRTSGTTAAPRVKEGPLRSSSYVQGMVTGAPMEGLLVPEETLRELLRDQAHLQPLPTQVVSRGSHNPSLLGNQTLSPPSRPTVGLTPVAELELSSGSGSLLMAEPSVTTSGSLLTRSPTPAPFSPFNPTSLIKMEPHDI
Chain of ETV6 (P41212 whole entry): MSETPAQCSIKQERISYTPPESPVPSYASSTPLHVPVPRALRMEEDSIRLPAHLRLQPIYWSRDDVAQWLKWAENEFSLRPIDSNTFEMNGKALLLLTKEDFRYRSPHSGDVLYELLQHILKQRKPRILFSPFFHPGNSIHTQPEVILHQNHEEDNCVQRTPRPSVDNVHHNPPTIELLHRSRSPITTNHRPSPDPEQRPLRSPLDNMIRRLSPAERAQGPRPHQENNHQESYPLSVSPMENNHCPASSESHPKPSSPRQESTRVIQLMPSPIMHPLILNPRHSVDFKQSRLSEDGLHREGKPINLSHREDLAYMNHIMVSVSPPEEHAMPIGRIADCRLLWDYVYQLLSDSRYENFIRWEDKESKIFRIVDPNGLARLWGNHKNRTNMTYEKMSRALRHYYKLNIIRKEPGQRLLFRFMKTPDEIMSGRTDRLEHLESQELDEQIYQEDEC
Chain of ELF1 (P32519 whole entry): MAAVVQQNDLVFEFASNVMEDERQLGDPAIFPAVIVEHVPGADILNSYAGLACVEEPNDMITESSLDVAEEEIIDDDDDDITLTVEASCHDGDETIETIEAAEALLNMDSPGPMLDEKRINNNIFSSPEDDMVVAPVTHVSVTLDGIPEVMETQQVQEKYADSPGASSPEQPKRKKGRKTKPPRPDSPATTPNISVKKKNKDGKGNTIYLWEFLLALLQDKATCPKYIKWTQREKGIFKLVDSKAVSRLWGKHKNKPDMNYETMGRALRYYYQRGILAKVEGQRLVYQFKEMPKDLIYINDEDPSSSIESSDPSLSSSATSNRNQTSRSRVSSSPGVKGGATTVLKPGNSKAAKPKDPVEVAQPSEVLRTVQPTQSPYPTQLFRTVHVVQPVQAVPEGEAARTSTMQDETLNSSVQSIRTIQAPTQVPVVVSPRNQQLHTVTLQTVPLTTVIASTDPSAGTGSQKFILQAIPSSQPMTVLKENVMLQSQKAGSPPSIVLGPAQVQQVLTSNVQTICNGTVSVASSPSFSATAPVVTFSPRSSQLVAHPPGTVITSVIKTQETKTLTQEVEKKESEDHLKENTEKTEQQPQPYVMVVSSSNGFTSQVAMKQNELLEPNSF
Chain of SPIB (Q01892 whole entry): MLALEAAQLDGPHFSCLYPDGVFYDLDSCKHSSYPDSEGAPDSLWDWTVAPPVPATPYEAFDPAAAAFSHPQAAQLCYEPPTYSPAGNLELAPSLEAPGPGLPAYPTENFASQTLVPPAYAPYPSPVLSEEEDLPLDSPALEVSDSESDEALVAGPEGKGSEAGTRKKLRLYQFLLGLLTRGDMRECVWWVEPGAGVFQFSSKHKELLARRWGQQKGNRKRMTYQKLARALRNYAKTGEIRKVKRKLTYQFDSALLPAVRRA

ATGCCA: the binding signal with ELK1 is 1.06 fold enrichment (6-mer frequency, TF over GST control); with GABPA it was 1.02 fold enrichment (6-mer frequency, TF over GST control); in the assay with ERG, 1.04 fold enrichment (6-mer frequency, TF over GST control); with ELF1, 1.07 fold enrichment (6-mer frequency, TF over GST control); in the assay with EHF, 1.05 fold enrichment (6-mer frequency, TF over GST control); with SPIB, 1.03 fold enrichment (6-mer frequency, TF over GST control). For the same sequence, the binding signal was 1.04 fold enrichment (6-mer frequency, TF over GST control) with FEV; 1.05 fold enrichment (6-mer frequency, TF over GST control) with ETV5; 1.09 fold enrichment (6-mer frequency, TF over GST control) with ELF4; 1.02 fold enrichment (6-mer frequency, TF over GST control) with ELK4; 1.06 fold enrichment (6-mer frequency, TF over GST control) in the assay with ETV2; 1.09 fold enrichment (6-mer frequency, TF over GST control) in the assay with ELF3. Besides, the binding signal is 1.02 fold enrichment (6-mer frequency, TF over GST control) with ETV1; 1 fold enrichment (6-mer frequency, TF over GST control) with ERF; 1.02 fold enrichment (6-mer frequency, TF over GST control) with ETV3L; 1.03 fold enrichment (6-mer frequency, TF over GST control) in the assay with ETS2; 1.08 fold enrichment (6-mer frequency, TF over GST control) with ETV7; 1.13 fold enrichment (6-mer frequency, TF over GST control) with ETV3. Also, the binding signal with ETV6 was 1.05 fold enrichment (6-mer frequency, TF over GST control).

The record behind these values is PMC7862700, “An all-to-all approach to the identification of sequence-specific readers for epigenetic DNA modifications on cytosine”.
